# Experimental data published in PMC4336329 (PLoS ONE, 2015).
# Among all 310,000 compounds or so, about 2,200 (0.71%) showed an effect of 50% or more. Effects have a minus sign here. The list comes from a sample in which strong results are over-represented; it also holds similar structures and randomly drawn compounds.
# Target: human ether-à-go-go-related gene (hERG) potassium channel (human, UniProt Q12809)
# Assay: primary screen, population patch clamp on CHO cells stably expressing hERG; higher = less effect of the substance
# Method: Briefly, Chinese hamster ovary (CHO) cells stably expressing the hERG channel were dislodged from tissue culture flasks and dispensed into PPC plates. […] During the recording, background leak currents were estimated by a 100 ms step to -80 mV from an initial holding potential of -70 mV and subtracted from the subsequent current measurement. The campaign was conducted in two phases using slight differences in recording protocol. In the first phase, the initial voltage pulse used a 100 ms step to -30 mV from a holding potential of -70 mV, a 2 s conditioning step to +25 mV, and a 2 s test step to -30 mV. During the second phase of the screen, the potential during the conditioning step was raised to +45 mV. In both phases of the campaign, a secondary voltage pulse was applied using the same parameters as the second phase initial pulse. The initial and secondary pulses were applied in the absence of compound, and upon application of 1 μM and 10 μM test concentrations. Small molecule effects on hERG current density were quantified by […].
# Chain of human ether-à-go-go-related gene (hERG) potassium channel (Q12809 whole entry, looked up): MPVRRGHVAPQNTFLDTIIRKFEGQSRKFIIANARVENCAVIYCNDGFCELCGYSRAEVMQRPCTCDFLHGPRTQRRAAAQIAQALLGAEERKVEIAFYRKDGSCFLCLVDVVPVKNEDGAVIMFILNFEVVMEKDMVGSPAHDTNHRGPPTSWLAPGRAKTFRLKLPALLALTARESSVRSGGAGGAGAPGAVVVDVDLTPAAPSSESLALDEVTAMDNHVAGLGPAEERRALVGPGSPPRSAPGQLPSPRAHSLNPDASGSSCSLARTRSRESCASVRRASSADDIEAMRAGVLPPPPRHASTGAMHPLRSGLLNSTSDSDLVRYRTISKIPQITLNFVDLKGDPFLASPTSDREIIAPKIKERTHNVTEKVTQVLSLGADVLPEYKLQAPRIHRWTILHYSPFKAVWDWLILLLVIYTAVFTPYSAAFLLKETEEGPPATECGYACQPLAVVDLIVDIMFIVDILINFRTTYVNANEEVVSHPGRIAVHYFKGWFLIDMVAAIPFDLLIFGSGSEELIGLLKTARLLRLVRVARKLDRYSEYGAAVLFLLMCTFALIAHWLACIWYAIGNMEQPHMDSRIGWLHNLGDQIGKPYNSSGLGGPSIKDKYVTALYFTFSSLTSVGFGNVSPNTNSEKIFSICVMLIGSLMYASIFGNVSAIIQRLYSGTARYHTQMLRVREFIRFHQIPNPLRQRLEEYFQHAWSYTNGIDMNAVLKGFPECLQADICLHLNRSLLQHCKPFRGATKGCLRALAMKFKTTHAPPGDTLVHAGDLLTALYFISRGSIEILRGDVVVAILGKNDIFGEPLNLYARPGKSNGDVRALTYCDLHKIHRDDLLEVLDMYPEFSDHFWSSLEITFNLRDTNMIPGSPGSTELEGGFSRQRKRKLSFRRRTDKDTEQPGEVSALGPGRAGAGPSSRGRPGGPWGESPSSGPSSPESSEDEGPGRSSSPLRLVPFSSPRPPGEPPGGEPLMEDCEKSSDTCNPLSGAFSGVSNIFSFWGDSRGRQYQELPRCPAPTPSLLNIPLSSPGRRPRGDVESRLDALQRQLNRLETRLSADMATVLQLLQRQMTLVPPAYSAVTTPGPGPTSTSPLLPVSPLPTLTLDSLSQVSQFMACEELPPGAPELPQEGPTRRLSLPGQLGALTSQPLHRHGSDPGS
row,SMILES,"hERG current change (%, negative = inhibition) at 1uM"
1,CCOC(=O)NCc1ccccc1,-5.01%
2,O=C(N/C(=C\c1ccc([N+](=O)[O-])cc1)C(=O)N1CCOCC1)c1ccco1,-57.1%
3,Cc1ccc(CN2CCN(Cc3cccc(-n4cccn4)c3)CC2CCO)cc1 (stereo not drawn),-80.1%
4,COc1ccc(-c2cc(C(=O)N3CCN(C(=O)c4ccco4)CC3)[nH]n2)cc1,-12.7%
5,Nc1ccccc1-[n+]1c(-c2ccccc2)cc(-c2ccccc2)cc1-c1ccccc1.[O-][Cl+3]([O-])([O-])[O-],0.0928%
6,Cc1ccc(S(=O)(=O)N2CCOCC2)cc1C(=O)N1CCC(Cc2ccccc2)CC1,11.2%
7,CCN(CC)S(=O)(=O)c1cccc(NC(=O)c2ccc(C#N)cc2)c1,3.29%
8,CCOC(=O)Cn1c2c(c(=N)c3ccccc31)CCC2.Cl,12.7%
9,COc1ccc(CC(=O)Nc2c(C(=O)N3CCN(c4ccccc4OC)CC3)oc3ccccc23)cc1OC,9.46%
10,O=C(c1cccs1)N(CC1CCCO1)c1nc(-c2ccccc2)cs1 (stereo not drawn),11.8%
11,COc1cc(CN(C)CC2CCCN(CCc3cccc(C(F)(F)F)c3)C2)ccc1O (stereo not drawn),2.96%
12,CCC1(CC)NC(=O)N(CC(=O)OCC(=O)Nc2ccc(C(F)(F)F)cc2)C1=O,2.71%
13,O=C(CSCc1cccc(CSCC(=O)Nc2ccccc2)n1)Nc1ccccc1,-59.7%
14,COc1ccccc1C(=O)N/C(=C/c1ccccc1)C(=O)NC(CCSC)C(=O)O (stereo not drawn),12%
15,CCCCCC(O)(CCN1CCCCC1)c1ccc(OCC)cc1.Cl (stereo not drawn),-82%
16,COc1ccc(C2c3ccc(O)cc3Oc3ncn4nc(-c5ccccn5)nc4c32)cc1 (stereo not drawn),18.3%
17,COc1ccc(N=C(C)C2=C(O)COC2=O)cc1,4.93%
18,CC(C(=O)NC(=O)NC1CCCCC1)N(C)CC(=O)Nc1ccc(F)c(F)c1F (stereo not drawn),12.1%
19,CCOC(=O)C1=C(Cn2cnc3ccccc32)NC(=O)NC1c1cc(C)ccc1C (stereo not drawn),12.2%
20,CCN(CC(=O)NCc1cccs1)C(=O)/C=C/c1cccc(Br)c1,-42.3%
21,COC(=O)c1sc(NC(=S)NC(=O)c2ccccc2F)nc1C,2.7%
22,CCc1cccc2c(C=C(C#N)C#N)cn(CC(=O)N3CCCC3)c12,2.04%
23,O=c1[nH]c(CN2CCN(S(=O)(=O)/C=C/c3ccccc3)CC2)nc2cc(Cl)ccc12,-21.4%

row,SMILES,"hERG current change (%, negative = inhibition) at 1uM"
1,COc1ccc(/C=C/CN2CCCC(CCC(=O)NCc3ccc(F)c(F)c3)C2)cc1 (stereo not drawn),-54.3%
2,CCc1ccc(C(=O)NNc2cc(Cl)ccc2Cl)cc1,12.5%
3,COc1ccccc1NS(=O)(=O)c1cccc(C(=O)NCC(c2ccc(F)cc2)N2CCOCC2)c1 (stereo not drawn),-2.64%
4,CCCn1c(N)c(C(=O)CN(C)CC(=O)Nc2cccc(F)c2)c(=O)[nH]c1=O,-73.1%
5,COc1ccc(N2C(=O)C(Cl)=C(Nc3ccccc3OC)C2=O)cc1,2.56%
6,C[C@H](NC(=O)c1nc[nH]c1C(=O)N[C@@H](Cc1ccccc1)C(=O)OCc1ccccc1)C(=O)OC(C)(C)C,10.7%
7,Cn1c(=O)cc(OCCCC(=O)Nc2ccc3c(c2)OCCO3)c2ccccc21,17.2%
8,N/C(=N\OC(=O)CCC1CCCC1)c1cccc([N+](=O)[O-])c1,-53.8%
9,CC(=O)c1ccc(NC(=S)Nc2cccc(S(=O)(=O)Nc3c(C)n(C)n(-c4ccccc4)c3=O)c2)cc1,11.4%
10,COc1ccc2nc(NC(=O)c3ccoc3C)sc2c1,17.6%
11,O=C(CN1CCOCC1)Nc1ncc(Br)cc1Br,4.34%
12,C#CCNC(=O)C1CCN(c2cc(C)nc(-c3ccccc3)n2)CC1,-8.78%
13,COc1ccc(CC2(CO)CCN(Cc3cccc(OC)c3OC)CC2)cc1,-17.3%
14,COc1ccc(CN(C)C(c2ccccc2)c2nnnn2-c2ccccc2C)c(OC)c1C (stereo not drawn),11.5%
15,CCOC(=O)C1(Cc2ccc(Cl)cc2)CCN(CCCn2cccn2)CC1,-77%
16,COc1ccc(F)cc1C(=O)C1CCCN(Cc2ccc(O)cc2)C1 (stereo not drawn),-25.1%
17,CCc1ccc(CN2CCC(n3nccc3NC(=O)c3ccccc3Cl)CC2)cc1,-92.3%
18,CCOc1ccc(CN2CCC(n3nccc3NC(=O)c3ccccc3OC)CC2)cc1,-89.4%
19,CCOC(=O)c1nn(-c2ccc(F)cc2)c(=O)cc1OCC(=O)Nc1ccc(OCC)cc1,10.8%
20,CNc1ncc(-c2nnnn2-c2ccccc2)c(-c2ccccc2)n1,8.07%
21,CCOC(=O)C1(CCOc2ccccc2)CCN(Cc2cccc(O)c2)CC1,-28.7%
22,COc1ccc(C)cc1Nc1nc(-c2c(C)[nH]c3ccccc23)cs1,4.55%
